For eight molecules, Potency and outcome results are on record in PubChem BioAssay (Tox21).

SMILES strings stand for the structures. A number with no mark means an inactive call. Inconclusive results are not listed. Calls of active or inactive are those of the source. Unless noted, calls come from the whole dose curve.

Assay [1] is described as follows: Nuclear factor erythroid 2-related factor 2/antioxidant responsive element (Nrf2/ARE) small molecule agonists: qHTS cell viability counter screen in human keratinocytes (AID 1919968; active = well fitted curve in the direction sought with a large enough effect in the repeat runs; an effect the other way counts as inactive or inconclusive; note: nearly all actives have a fitted effect of over 55% in size; note: potency is the fitted concentration of half-maximal effect). In a few lines:
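Fluorescence read-out from CellTiter-Fluor after 1 h at 37 C. Wells held HaCaT-derived ARE-luciferase reporter cells (1,500/well) treated 23 h with DMSO-dissolved compounds. Run in the same wells as the luciferase agonist read.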

Assay [2] can be described thus: Nuclear factor erythroid 2-related factor 2/antioxidant responsive element (Nrf2/ARE) small molecule agonists: luciferase reporter gene qHTS assay in human keratinocytes (AID 1919969; note: nearly all actives have a fitted effect of over 35% in size; note: potency is the fitted concentration of half-maximal effect). (In general: A reporter such as luciferase makes a cellular process visible.)
Assay [3] concerns the target KiSS-1 receptor (Homo sapiens) (UniProt Q969F8). Description: Human kisspeptin (KISS1R) small molecule agonists, calcium flux assay in KISS1R-HEK293 cells (AID 1920064; active = well fitted curve in the direction sought with a large enough effect in the repeat runs; an effect the other way counts as inactive or inconclusive). The procedure, abridged: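 Calcium flux read-out: kinetic fluorescence at Ex/Em=480/540, 1 s intervals over 3 min, after pin-tool compound addition to dye-loaded KISS1R-HEK293 cells. Fifteen concentrations, triplicates.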

A short description of assay [4]: G protein-coupled receptor (GPCR) small molecule agonists, calcium flux assay: HEK293 wild type cell line counter screen (AID 1920065). In a few lines:
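Agonist mode; 18 h seeding at 37 C, 1 h dye load at 37 C; compounds pinned from DMSO, ATP as positive control; kinetic fluorescence 480/540 nm, 3 min, 1 s reads; 15 concentrations, triplicate.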
Background: A change in cytosolic calcium serves as a functional read-out for many receptors and channels.

Assay [5] can be described thus: p53 small molecule agonists, cell-based qHTS assay with human liver microsomes (AID 1963577).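 Note: p53 response element beta-lactamase reporter cells with liver microsomes plus NADPH.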 In a few lines: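 Steps: plate p53RE-bla cells, incubate 5 h at 37 C; add compound in DMSO; add microsomes (0.5 mg/mL final) and NADPH (0.5 mg/mL final); incubate 16 h at 37 C; add LiveBLAzer, 2 h RT; read fluorescence.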
(Quantitative high-throughput screening tests each substance at several concentrations.)

Assay [6] is described as follows: p53 small molecule agonists, cell-based qHTS assay with rat liver microsomes (AID 1963578). The procedure, abridged: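 Metabolic activation is supplied by rat liver microsomes with NADPH (each 0.5 mg/mL final). p53RE-bla cells incubate with compound 16 h at 37 C; reporter activity is measured by LiveBLAzer fluorescence.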
Assay [7] can be described thus: p53 small molecule agonists, cell-based qHTS assay with human liver microsomes: qHTS cell viability counter screen (AID 1963579). Note: nearly all actives have a fitted effect of over 45% in size. In a few lines:
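After the 460/530 nm beta-lactamase read, CellTiter-Glo was added to the same wells and luminescence measured after 30 min at room temperature, giving viability of p53RE-bla cells treated 16 h with compounds plus microsomes and NADPH.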

Assay [8] can be described thus: p53 small molecule agonists, cell-based qHTS assay: qHTS cell viability counter screen (AID 1963581). Note: nearly all actives have a fitted effect of over 45% in size. The procedure, abridged: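 Cytotoxicity read-out: ATP-based luminescence (CellTiter-Glo, 30 min RT) measured in the same wells as the p53 reporter assay, HCT-116 p53RE-bla cells, 16 h compound exposure at 37 C.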
The nature of assay [9]: p53 small molecule agonists, cell-based qHTS assay (AID 1963582; active = well fitted activation curve with a large enough effect in the signal ratio in the repeat runs, not every such curve was filed as active; the % refers to the signal ratio). The procedure, abridged:
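Fluorescence intensity read-out of a beta-lactamase reporter under a p53 response element. Cells were exposed to DMSO-dissolved compounds for 16 h at 37 C, then developed with FRET substrate for 2 h at RT.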

Assay [10] concerns the target 5-hydroxytryptamine receptor 2A (Homo sapiens) (UniProt P28223). Description: 5-hydroxytryptamine receptor 2A (HTR2A) small molecule antagonists, cell-based qHTS assay (AID 1963586). Note: nearly all actives have a fitted effect of over 45% in size. Note: potency is the fitted concentration of half-maximal effect. The procedure, abridged: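 CHO cells stably expressing human HTR2A were plated for 18 h at 37 C, then loaded with calcium dye for 1 h. Compounds were preincubated 5 min at room temperature before DOI (4 nM solution) was added. Kinetic fluorescence was read for 3 min.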

The target is the same in assay [11]. Put plainly: 5-hydroxytryptamine receptor 2A (HTR2A) small molecule agonists, cell-based qHTS assay (AID 1963587). Note: nearly all actives have a fitted effect of over 30% in size. The procedure, abridged:
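Kinetic calcium-flux fluorescence (2 min, 1 sec intervals) after compound addition in agonist mode. HTR2A-CHO cells were cultured 18 h, then dye-loaded 1 h at 37 C.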

The target of assay [12] is Muscarinic acetylcholine receptor M1 (Homo sapiens) (UniProt P11229). Description: Cholinergic receptor muscarinic 1 (CHRM1) small molecule antagonists, cell-based qHTS assay (AID 1963588). Note: nearly all actives have a fitted effect of over 40% in size. In a few lines: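 Compounds were tested at 15 concentrations in three independent runs. Dye-loaded CHRM1-CHO cells were exposed 5 min at room temperature before stimulation by acetylcholine added at 50nM. Intracellular calcium was read kinetically on FDSS for 3 min.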
Sequence of Muscarinic acetylcholine receptor M1 (Homo sapiens) (P11229 whole entry, looked up): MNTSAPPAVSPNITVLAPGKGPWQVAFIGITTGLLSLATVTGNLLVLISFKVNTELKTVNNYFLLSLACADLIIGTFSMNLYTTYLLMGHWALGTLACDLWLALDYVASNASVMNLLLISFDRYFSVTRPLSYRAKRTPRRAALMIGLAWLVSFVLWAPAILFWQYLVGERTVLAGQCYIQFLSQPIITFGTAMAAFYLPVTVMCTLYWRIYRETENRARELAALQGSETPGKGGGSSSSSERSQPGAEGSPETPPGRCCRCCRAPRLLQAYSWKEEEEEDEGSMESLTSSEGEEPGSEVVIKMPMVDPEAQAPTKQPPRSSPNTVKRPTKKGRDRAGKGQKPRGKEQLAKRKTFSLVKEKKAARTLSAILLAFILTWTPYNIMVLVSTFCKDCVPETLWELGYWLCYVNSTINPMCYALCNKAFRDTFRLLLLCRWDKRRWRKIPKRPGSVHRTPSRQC

Assay [13] has the same target. Put plainly: Cholinergic receptor muscarinic 1 (CHRM1) small molecule agonists, cell-based qHTS assay (AID 1963589). Note: nearly all actives have a fitted effect of over 35% in size. In a few lines:
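Calcium flux read-out: kinetic fluorescence at 1 sec intervals after pin-tool compound addition to dye-loaded CHRM1-CHO cells (human M1). Agonist mode; 15 concentrations tested in triplicate independent runs.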

The nature of assay [14]: cAMP Responsive Elements (CRE) small molecule agonists, cell-based qHTS assay (AID 1963590). The procedure, abridged:
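Beta-lactamase reporter readout: LiveBLAzer B/G FRET substrate, 2 h at room temperature, added after 3 h compound treatment of CRE-bla HEK 293T cells at 37 C/5% CO2.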

In assay [15] the target is D(2) dopamine receptor (Homo sapiens) (UniProt P14416). Description: Dopamine D2 receptor (DRD2) small molecule antagonists, cell-based qHTS assay (AID 1963595; active = well fitted inhibition curve with a large enough effect in the signal ratio in the repeat runs, with a control signal flat; the % refers to the signal ratio). In a few lines: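 Human DRD2 antagonist qHTS measuring cAMP by HTRF. The cells are exposed to compound for 10 min, then to NKH477 (200 nM) and quinpirole (12 nM) for 30 min at RT, with Ro20-1724 (0.1 mM) present throughout.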
Sequence of D(2) dopamine receptor (Homo sapiens) (P14416 whole entry, looked up): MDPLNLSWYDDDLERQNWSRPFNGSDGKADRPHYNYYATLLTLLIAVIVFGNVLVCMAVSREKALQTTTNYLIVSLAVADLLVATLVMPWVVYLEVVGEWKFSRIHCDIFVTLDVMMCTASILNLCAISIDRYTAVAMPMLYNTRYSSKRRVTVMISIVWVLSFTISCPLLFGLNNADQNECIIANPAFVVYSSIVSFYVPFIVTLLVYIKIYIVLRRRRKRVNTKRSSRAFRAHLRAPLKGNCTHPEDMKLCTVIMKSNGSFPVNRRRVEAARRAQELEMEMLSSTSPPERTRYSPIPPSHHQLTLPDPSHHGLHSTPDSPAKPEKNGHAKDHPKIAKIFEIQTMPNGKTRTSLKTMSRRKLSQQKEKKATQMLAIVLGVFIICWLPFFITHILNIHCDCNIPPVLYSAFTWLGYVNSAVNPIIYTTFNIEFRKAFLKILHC

Assay [16] can be described thus: p53 small molecule agonists, cell-based qHTS assay with rat liver microsomes: qHTS cell viability counter screen (AID 1963580). Note: nearly all actives have a fitted effect of over 45% in size. The procedure, abridged:
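Cytotoxicity counter screen: intracellular ATP read by CellTiter-Glo luminescence in the p53 reporter wells. HCT-116 p53RE-bla cells were treated for 16 h at 37 C alongside rat liver microsomes and NADPH, each 0.5 mg/mL final.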

Assay [17] is described as follows: cAMP Responsive Elements (CRE) small molecule antagonists, cell-based qHTS assay (AID 1963591; active = well fitted inhibition curve with a large enough effect in the signal ratio in the repeat runs, not every such curve was filed as active; the % refers to the signal ratio). The procedure, abridged:
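HEK293T CRE-bla; 18 h preincubation; compound pin-transfer; NKH477 0.25 uM final, 3 h, 37 C; LiveBLAzer FRET substrate 2 h RT.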

The target in assay [18] is Beta-2 adrenergic receptor (Homo sapiens) (UniProt P07550). Description: Adrenergic beta2 receptor (ADRB2) small molecule antagonists, cell-based qHTS assay (AID 1963592). Note: nearly all actives have a fitted effect of over 50% in size. Note: potency is the fitted concentration of half-maximal effect. In a few lines: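 Assay format: CHO-ADRB2 cells, 18-20hr seeding at 37C/5% CO2, then compound plus 1nM isoproterenol agonist mix for 0.5hr RT. Homogeneous time-resolved fluorescence cAMP detection after 1hr, expressed as 665/615 nm ratio.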
Sequence of Beta-2 adrenergic receptor (Homo sapiens) (P07550 whole entry, looked up): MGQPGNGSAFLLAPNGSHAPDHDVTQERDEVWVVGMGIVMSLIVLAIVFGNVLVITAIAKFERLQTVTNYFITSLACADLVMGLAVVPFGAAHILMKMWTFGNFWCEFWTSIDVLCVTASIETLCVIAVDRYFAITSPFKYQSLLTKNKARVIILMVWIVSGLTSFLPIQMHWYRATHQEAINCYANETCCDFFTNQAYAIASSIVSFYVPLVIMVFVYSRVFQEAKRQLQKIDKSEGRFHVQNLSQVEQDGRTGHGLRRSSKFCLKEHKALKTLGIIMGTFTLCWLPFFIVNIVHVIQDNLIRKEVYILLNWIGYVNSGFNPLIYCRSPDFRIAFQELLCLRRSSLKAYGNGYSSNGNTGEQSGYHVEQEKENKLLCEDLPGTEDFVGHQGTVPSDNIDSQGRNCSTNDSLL

Assay [19] has as its target D(2) dopamine receptor (Homo sapiens) (UniProt P14416). Description: Dopamine D2 receptor (DRD2) small molecule agonists, cell-based qHTS assay (AID 1963594). Note: nearly all actives have a fitted effect of over 35% in size. The procedure, abridged:
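cAMP accumulation in DRD2-HEK293 cells measured by HTRF after 1 h detection; compounds added 10 min before NKH477 (200nM […]) forskolin-analogue stimulation, 30 min at room temperature, with Ro20-1724 present at 0.1 mM final.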

Sequence of 5-hydroxytryptamine receptor 2A (Homo sapiens) (P28223 whole entry, looked up): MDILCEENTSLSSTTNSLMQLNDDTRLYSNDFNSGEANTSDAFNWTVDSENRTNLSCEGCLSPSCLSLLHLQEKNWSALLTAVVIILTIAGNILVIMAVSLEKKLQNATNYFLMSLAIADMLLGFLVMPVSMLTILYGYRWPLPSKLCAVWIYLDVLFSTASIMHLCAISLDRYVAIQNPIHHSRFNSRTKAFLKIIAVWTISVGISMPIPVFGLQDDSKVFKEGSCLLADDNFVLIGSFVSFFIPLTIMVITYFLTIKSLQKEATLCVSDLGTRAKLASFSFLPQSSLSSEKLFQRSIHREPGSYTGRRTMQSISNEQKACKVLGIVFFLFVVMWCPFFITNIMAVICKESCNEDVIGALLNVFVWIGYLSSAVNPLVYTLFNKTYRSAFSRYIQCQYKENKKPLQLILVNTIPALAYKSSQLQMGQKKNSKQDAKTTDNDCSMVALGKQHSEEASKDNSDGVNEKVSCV
Sequence of KiSS-1 receptor (Homo sapiens) (Q969F8 whole entry, looked up): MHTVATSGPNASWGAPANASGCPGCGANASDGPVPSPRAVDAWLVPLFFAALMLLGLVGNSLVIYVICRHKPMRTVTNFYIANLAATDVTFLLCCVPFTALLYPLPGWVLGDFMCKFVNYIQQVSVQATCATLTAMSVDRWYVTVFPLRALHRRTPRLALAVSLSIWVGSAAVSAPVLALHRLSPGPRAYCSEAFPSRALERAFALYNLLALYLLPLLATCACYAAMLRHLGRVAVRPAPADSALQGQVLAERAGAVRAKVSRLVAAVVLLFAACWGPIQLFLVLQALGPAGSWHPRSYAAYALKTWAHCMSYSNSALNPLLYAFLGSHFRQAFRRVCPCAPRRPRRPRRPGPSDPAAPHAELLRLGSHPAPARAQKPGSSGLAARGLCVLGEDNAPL

For the molecule `OC1CCC(C2CCCCC2)CC1` (configuration not stated), the Potency result in assay [1], in assay [2], in [5], in assay [6], in assay [7] and in assay [8] was “inactive” in each case. The Potency result in assay [9], in assay [10], in [11], in assay [12], in assay [13] and in assay [14] was “inactive” each time. For the same molecule, the Potency entry in assay [15] is “inactive”. The result in [3] and in assay [4] was inactive.
Regarding `C=CCNc1nc(NCC=C)nc(N2CCN(C(c3ccc(F)cc3)c3ccc(F)cc3)CC2)n1`, the values for the Potency in [1], in assay [10] and in assay [18] were 4.22 µM (active), 5.16 µM (active) and 11.9 µM (active), respectively. Moreover, the Potency entry in assay [2], in assay [5], in assay [6], in assay [7], in [16] and in [8] was “inactive” throughout. Besides, the Potency result in [12], in assay [13], in [14], in assay [17], in [19] and in [15] was “inactive” each time. Moreover, the result in [3] and in [4] was inactive.
Take `CCOC(=O)/C=C/C(=O)O`: the Potency result in [1], in assay [5], in [6], in [7], in [16] and in [8] was “inactive” in each case. In addition, the Potency entry in assay [10], in assay [11], in [12], in assay [13], in [17] and in assay [18] was “inactive” in each case. For the same molecule, the Potency result in [19] and in assay [15] was “inactive” in each case. The Potency in assay [2] was 61.1 µM (active). Moreover, the outcome in [3] and in assay [4] was inactive.
For the molecule `CCO`, the Potency result in assay [1], in assay [2], in assay [5], in [6], in assay [7] and in assay [8] was “inactive” throughout. In addition, the Potency entry in assay [9], in assay [17], in assay [18], in assay [19] and in assay [15] was “inactive” in each case. The result in assay [3] and in assay [4] was inactive.
On to `CC(C)CCCCCCOC(=O)c1ccc(C(=O)OCCCCCCC(C)C)c(C(=O)OCCCCCCC(C)C)c1`, for which the Potency entry in assay [1], in assay [2], in [5], in assay [6], in assay [16] and in assay [8] was “inactive” in each case. The Potency entry in assay [9], in assay [10], in assay [11], in [12], in [13] and in assay [14] was “inactive” in each case. In addition, the Potency entry in assay [17], in [18] and in [19] was “inactive” throughout. Moreover, the result in assay [3] and in assay [4] was inactive.
For `Nc1c(CC(=O)O)cccc1C(=O)c1ccc(Br)cc1`, the Potency entry in [1], in [2], in [5], in assay [6], in [7] and in assay [16] was “inactive” in each case. For the same molecule, the Potency entry in assay [18], in [19] and in assay [15] was “inactive” each time. Moreover, the outcome in [3] and in assay [4] was inactive.
For the molecule `CCOC(=O)CCC(=O)OCC`, the Potency entry in assay [1], in assay [2], in assay [5], in assay [6], in assay [7] and in [8] was “inactive” throughout. The Potency result in [9], in assay [10], in assay [11], in assay [12], in assay [13] and in assay [14] was “inactive” each time. Also, the Potency entry in assay [18], in assay [19] and in assay [15] was “inactive” in each case. The outcome in [3] and in assay [4] was inactive.
With `CC(C)(O)CCCC1=CCC(C=O)CC1` (configuration not stated), the Potency entry in [1], in assay [2], in [5], in assay [6], in assay [7] and in assay [16] was “inactive” in each case. For the same molecule, the Potency entry in [9], in assay [12], in assay [13], in assay [14], in assay [18] and in [19] was “inactive” throughout. Further, the Potency entry in assay [15] is “inactive”. In addition, the outcome in assay [3] and in assay [4] was inactive.
